D2 ag-1 = activates the human D2 dopamine receptor; HEK293 T-REx D2 cells, calcium flux agonist mode; activation, % at 2 µM; 0.53% of 340,000 active;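 active = activation over 3 SD above normal in the single-dose calcium agonist read, cut at about 30% in these data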; note: 0% is about no effect
Target sequence (P14416 whole entry, looked up): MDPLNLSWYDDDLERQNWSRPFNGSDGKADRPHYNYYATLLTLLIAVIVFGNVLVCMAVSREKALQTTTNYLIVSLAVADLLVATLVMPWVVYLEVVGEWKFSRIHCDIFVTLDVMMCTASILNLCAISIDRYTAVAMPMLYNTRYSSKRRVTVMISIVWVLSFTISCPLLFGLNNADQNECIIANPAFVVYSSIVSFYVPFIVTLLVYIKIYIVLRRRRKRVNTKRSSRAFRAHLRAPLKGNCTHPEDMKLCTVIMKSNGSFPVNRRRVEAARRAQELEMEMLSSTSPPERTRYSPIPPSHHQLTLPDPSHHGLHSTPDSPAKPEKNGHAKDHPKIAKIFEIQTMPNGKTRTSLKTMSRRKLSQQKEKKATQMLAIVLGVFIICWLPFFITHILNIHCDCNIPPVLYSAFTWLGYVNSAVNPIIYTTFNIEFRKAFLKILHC
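Calcium-flux readout, 1 cycle/sec over 180 s following compound pin transfer, in inducible HEK293 Trex D2 cells (force-coupled); dopamine controls included. Positive calcium responses during this window marked compounds as potential agonists.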
D2 PAM-1 = positive allosteric modulators of human D2 dopamine receptor. 0.34% of 340,000 active. potentiation, % at 10 µM. HEK293 T-REx D2, calcium flux, EC20 dopamine potentiation. AID 485347;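 active = potentiation over 3 SD above the plate norm, cut at about 30% in these data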; note: 0% is about no effect
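Cells plated with tetracycline inducer and held overnight at 30 C; calcium dye loaded 30–90 min at room temperature; baseline taken, compound added and read 180 s; EC20 dopamine then added and read 180 s.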
D2 PAM-2 = human D2 receptor positive allosteric modulation | potentiation, % (no concentration beside the values) | DiscoveRx D2 beta-arrestin cells, luminescence, 90 min; 100% = 57 uM dopamine signal | 0.23% of 360,000 active | P14416; in the data active = potentiation above about 50%; inconclusive = mostly about 30% to 49%
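PathHunter D2 cells, attached overnight at 37 deg C, received compound in DMSO plus dopamine at EC20 (50 nM final) for 90 min at 37 deg C. Beta-arrestin recruitment was read as luminescence after 1 h with detection reagent at ambient temperature.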
D2 ag-2 = agonists of human D2 dopamine receptor (beta-arrestin); DiscoveRx PathHunter D2 beta-arrestin, luminescence, 90 min; 100% = 57 uM dopamine signal; activation, % (test concentration not listed); 0.084% of 360,000 active; P14416; in the data active = activation above about 40%; inconclusive = between about 15% and that limit
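Agonist mode: compounds alone added to overnight-plated D2 PathHunter cells for 90 min at 37 C, with 57 uM final dopamine (EC100) defining full response. Beta-arrestin recruitment detected by chemiluminescent reagent, read after 1 h at ambient temperature.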
D2 antag = D2 dopamine receptor (human) antagonism; AID 485344; P14416; inhibition, % at 10 µM; HEK293 TREx D2 cells, calcium flux, dopamine EC80; 2% of 340,000 active; in the data active = inhibition above about 30%; inactive = below that, where a call was filed; note: 0% is about no effect
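Tetracycline-induced HEK293 T-REx cells expressing D2 force-coupled to calcium signalling were dye-loaded, exposed to compound for 180 s, then challenged with an EC80 of dopamine; calcium flux was followed kinetically for a further 180 s.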
D3 ag = activates human D3 dopamine receptor beta-arrestin recruitment | AID 720506 | 4% of 2,300 active | shares compounds with D2 ag-1 | DiscoveRx D3 beta-arrestin cells, luminescence, 90 min | Potency, µM (doses to about 76.9 µM), without a hit: at the highest dose activation, most hits filed as activators;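 note: potency is the fitted concentration of half-maximal effect; 100% = dopamine control response; nearly all actives have a fitted effect of over 70% in size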
D2 ag-3 = counter-screen for D3 agonists: human D2 dopamine receptor agonism; AID 720507; DiscoveRx PathHunter D2 beta-arrestin, luminescence, 90 min; response scale: percent relative to full dopamine signal; 5.9% of 2,300 active; Potency, µM (top dose mostly 76.9 µM), without a hit: at the top dose activation, most hits filed as activators; shares compounds with D2 ag-1; note: potency is the fitted concentration of half-maximal effect; % of control where 0% means no effect; nearly all actives have a fitted effect of over 70% in size
The depositor's hits bear a star. Sampled rows, rich in hits. Any-hit rate of the full collection: about 2.4%. Unless noted, calls come from the whole dose curve; as a rule, active = well fitted activation curve with a large enough effect; inconclusive = small, poorly fitted or top-dose-only effect; inactive = flat fitted curve, though single readings scatter.

For COc1ccc2c(c1)c1nc3ccccc3nc1n2CCCN1C(=O)c2ccccc2C1=O the results were D2 ag-1 1, D2 PAM-1 13, D2 PAM-2 -7, D2 ag-2 0 and D2 antag 0.
`CCOc1ccc(CCNC(=O)c2ccc3nc(N4CCOCC4)sc3c2)cc1OCC` gave D2 ag-1 0, D2 PAM-1 7, D2 PAM-2 -4, D2 ag-2 0, D2 antag 8, D3 ag 14% and D2 ag-3 1%.
`O=C(NCc1ccco1)c1sc(=S)n2c1[nH]c(=O)c1ccccc12` gave D2 ag-1 10, D2 PAM-1 4, D2 PAM-2 -8, D2 ag-2 -4, D2 antag 6, D3 ag -14% and D2 ag-3 -8%.
Screening OCc1cnc(SCc2ccccc2F)n1Cc1ccc(F)cc1 returned D2 ag-1 -2 and D2 PAM-1 -4.
Screening O=C(O)CCc1ccc(-c2cccs2)n1CCc1ccccc1 returned D2 PAM-1 -11, D2 PAM-2 -15, D2 ag-2 3, D3 ag 5% and D2 ag-3 6%.
COc1cc2c(cc1OC)CN(C(=O)c1ccc3nc[nH]c3c1)CC2 was read as D2 ag-1 1, D2 PAM-1 -1, D2 PAM-2 2, D2 ag-2 0 and D2 antag 3.
Screening O=Cc1c(N2CCCCCC2)nc2ccccn2c1=O returned D2 ag-1 56*, D2 PAM-1 -16, D2 PAM-2 -3, D2 ag-2 4, D2 antag -7, D3 ag -1% and D2 ag-3 1%.
For CCc1ccccc1NC(=O)c1cc(S(=O)(=O)N2CCc3ccccc32)ccc1F the results were D2 PAM-1 9.
Screening CCC1CCCCN1CCCNC(=O)CSc1nc2nc(C)c(Cc3ccccc3)c(C)n2n1 (stereo not given) returned D2 ag-1 1, D2 PAM-1 8, D2 PAM-2 -10, D2 ag-2 -2 and D2 antag -24.
For O=C(NCc1ccco1)c1ccc(Cn2c(SCc3ccc(F)cc3)nc3cccnc32)cc1 the results were D2 ag-1 0 and D2 PAM-1 7.
For CCCCN1C(N)=NC[C@@H]1Cc1ccc(O)cc1 the results were D2 ag-1 0, D2 PAM-1 8, D2 PAM-2 -5, D2 ag-2 0 and D2 antag -13.
For COc1cccc(C(=O)NCCN2CCN(c3ccccc3)CC2)c1 the results were D3 ag inconclusive and D2 ag-3 19%.
`Cn1c(C(=O)NCCCN2CCN(c3ccccc3F)CC2)cc2c(=O)[nH]c3ccccc3c21` gave D2 ag-1 71*, D2 PAM-1 -24, D2 PAM-2 14, D2 ag-2 inconclusive, D2 antag 105*, D3 ag 10% and D2 ag-3 29%.
Screening O=C(CCSc1ccc(F)cc1)NNC(=O)c1ccccc1Cl returned D2 ag-1 0, D2 PAM-1 0, D2 PAM-2 -4, D2 ag-2 5, D2 antag -19, D3 ag -4% and D2 ag-3 1%.
For C=CCN(CC=C)CCOc1cc(C)ccc1[N+](=O)[O-] the results were D2 ag-1 21, D2 PAM-1 -28, D2 PAM-2 -3, D2 ag-2 -3, D2 antag -8, D3 ag 7% and D2 ag-3 6%.
`Cc1cccc(N(Cc2ccccc2)C(=O)C2CCN(C(=O)c3ccccc3C)CC2)c1` gave D2 ag-1 0, D2 PAM-1 0, D2 PAM-2 -10, D2 ag-2 1, D2 antag -55, D3 ag -14% and D2 ag-3 3%.
`Cc1ccc(NC(=O)CN2C(=O)COc3ccc(S(=O)(=O)N4CCOCC4)cc32)c(Cl)c1` gave D2 ag-1 0 and D2 PAM-1 2.
For CO/N=C/NC(=O)NOCc1ccc(Cl)cc1Cl the results were D2 ag-1 1, D2 PAM-1 10, D2 PAM-2 12, D2 ag-2 2 and D2 antag 27.
`O=C(Nc1nc2ccccc2n1CCN1CCCC1)C1CCCCC1` gave D2 ag-1 -1, D2 PAM-1 -21, D2 PAM-2 -37, D2 ag-2 -5 and D2 antag 22.
`CCOC(=O)c1ccc(Nc2ccc(C(C)=O)cc2)cc1` gave D2 PAM-2 5 and D2 ag-2 3.
`Cc1ccc(OCCN2CCN(C(=O)CCC(=O)Nc3nnc(C)s3)CC2)cc1` gave D2 ag-1 4, D2 PAM-1 12, D2 PAM-2 -16, D2 ag-2 1, D2 antag 6, D3 ag inconclusive and D2 ag-3 1%.
For CCCNC(=O)C(Cc1cccc(C#N)c1)NC(=O)c1ccc(C#N)cc1 (stereo not given) the results were D2 ag-1 -1, D2 PAM-1 -6, D2 PAM-2 -55, D2 ag-2 -3, D2 antag -1, D3 ag -5% and D2 ag-3 -6%.
`COc1ccccc1/C=N/NC(=O)c1ccc(NC(=O)c2ccccc2Br)cc1` gave D2 ag-1 63*, D2 PAM-1 -19, D2 PAM-2 2, D2 ag-2 2, D2 antag 0, D3 ag 12% and D2 ag-3 0%.
COc1ccc(-n2c(=O)c3c4c(sc3n(Cc3cc(C)ccc3C)c2=O)CN(C(C)=O)CC4)c(OC)c1 was read as D2 ag-1 1 and D2 PAM-1 4.
Cc1[nH]c2ccccc2c1C(=O)C(=O)NC1CC(=O)N(c2cccc(F)c2)C1 (stereo not given) was read as D2 ag-1 1 and D2 PAM-1 7.
Screening CC(C)N(Cc1ccccc1)S(=O)(=O)c1ccc(-c2cc(C(F)(F)F)on2)s1 returned D2 ag-1 2 and D2 PAM-1 2.
For CCN1CCCC1CNC(=O)c1cc2ccc(OC)cc2[nH]1 (stereo not given) the results were D2 ag-1 0, D2 PAM-1 0, D2 PAM-2 -25, D2 ag-2 -3 and D2 antag 9.
For CCn1c(N2CCN(S(=O)(=O)c3ccccc3)CC2)nc2ccccc21 the results were D2 ag-1 -1, D2 PAM-1 19, D2 PAM-2 -1, D2 ag-2 inconclusive, D2 antag 20, D3 ag inconclusive and D2 ag-3 19%.

Screening results as filed in PubChem.
